# Compounds with a hit are over-represented: about 11% of the library has one in this group of screens.
# FLuc inh = Photinus pyralis luciferase inhibition | P08659 | purified P. pyralis luciferase, luminescence, biochemical | 76,000 tested, 2.5% active | Potency, µM (highest dose often 115 µM), usual class: inhibitors | AID 1347043; further: nearly all actives have a fitted effect of over 65% in size
# Target sequence (P08659 whole entry, looked up): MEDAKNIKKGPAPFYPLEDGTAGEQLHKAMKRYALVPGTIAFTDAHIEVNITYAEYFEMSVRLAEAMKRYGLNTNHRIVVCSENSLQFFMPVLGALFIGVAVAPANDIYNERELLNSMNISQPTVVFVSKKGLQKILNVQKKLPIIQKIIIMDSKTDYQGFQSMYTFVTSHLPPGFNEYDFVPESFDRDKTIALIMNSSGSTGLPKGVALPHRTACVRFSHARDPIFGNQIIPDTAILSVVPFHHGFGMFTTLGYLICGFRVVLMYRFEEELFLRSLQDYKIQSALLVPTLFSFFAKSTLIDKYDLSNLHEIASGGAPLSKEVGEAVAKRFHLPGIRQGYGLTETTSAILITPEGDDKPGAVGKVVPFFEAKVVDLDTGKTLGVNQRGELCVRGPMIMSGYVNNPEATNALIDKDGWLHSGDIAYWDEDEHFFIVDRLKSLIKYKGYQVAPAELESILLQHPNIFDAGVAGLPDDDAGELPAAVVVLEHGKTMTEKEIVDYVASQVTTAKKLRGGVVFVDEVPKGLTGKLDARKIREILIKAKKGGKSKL
#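 Luminescence read by CCD imager after adding enzyme (10nM final) to wells holding compound, titrated in qHTS. Substrates 10uM each D-luciferin and ATP; buffer 50mM Tris acetate pH 7.5, 10mM Mg acetate, Tween-20, BSA.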
# HEK cytotox = cytotoxic compounds in HEK 293 cells; HEK 293 viability, ATP luminescence (CellTiter-Glo), 48-72 h; 94,000 tested, 6.6% active; Potency, µM (top dose mostly 115 µM), inactives show at the top dose activity change, negative = cytotoxicity, most hits filed as inhibitors; further: nearly all actives have a fitted effect of over 60% in size
#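 Read-out: CellTiter-Glo ATP luminescence. Cells: HEK 293, 250 cells/well. Exposure: 48 or 72 hr, 37 degree Celsius.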
# NPR1 antag = human Npr1 receptor antagonism; HEK293 hNpr1 GloSensor cGMP, ANP-stimulated luminescence; Potency, µM (titrated, usually from 46.3 µM), for inactives: at the highest dose activity change, negative = inhibition, hits mostly inhibitors; 76,000 tested, 1.6% active; calls by dose curve; further: nearly all actives have a fitted effect of over 60% in size
#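 Compound pre-incubated 30 min at room temperature on GloSensor-loaded HEK293 cells stably carrying hNpr1 and the pGS-40F cGMP biosensor. Stimulation uses hNppA at 0.1 nM final; luminescence is taken at baseline and 20 min post-agonist.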
# 3T3 cytotox = NIH 3T3 cell cytotoxicity. NIH 3T3 viability, CellTiter-Glo ATP luminescence, 48-72 h. Potency, µM (top dose mostly 96.7 µM), for the others: at the top dose activity change, negative = cytotoxicity, most hits filed as inhibitors. 94,000 tested, 4.3% active; further: nearly all actives have a fitted effect of over 55% in size
#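 Luminescent ATP readout (CellTiter-Glo, 10 min RT) after 48 or 72 hr compound exposure of NIH 3T3 cells seeded at 400 cells/well in 1536-well format; quantitative HTS.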
# * hit, by the source's call; i = inactive; ? = inconclusive; . = not tested or not shown; ! = not active in a repeat; [ ] = dose if it differs, or a comment. Unless noted, the call rests on the fitted dose curve; in most records, active means well fitted curve in the direction sought with a large enough effect; inconclusive means small, poorly fitted or top-dose-only effect, or another doubt; inactive means no such curve, though single readings can be large; an effect the other way counts as inactive or inconclusive. On the % scale 0 is the no-effect control and ±100 the full control effect; potency means the concentration at half of the fitted maximal effect.
SMILES,FLuc inh,HEK cytotox,NPR1 antag,3T3 cytotox
c1ccc(CN2Cc3[nH]cnc3C[C@H]2c2nc(-c3ccncc3)no2)cc1,i,?,-6%[70.6 µM],?
COc1ccc(C(=O)N2CCC3(CC2)CC(C(C)C)=NO3)cc1,i,-19%[172 µM],-7%[70.6 µM],100µM*
Cc1ccc(NC(=O)Cn2ccn3nc(-c4ccc(F)cc4)c(CO)c3c2=O)c(C)c1,i,?,0%,?
O=C(OCc1ccccc1)N1CCOCC12CCN(Cc1ncccn1)CC2,i,-12%[172 µM],1%[70.6 µM],?
CCCC(=O)N1Cc2ccccc2CC2(CCCN(C)C2)C1 (configuration not stated),.,89µM*,.,?
Cc1ccc(CC(=O)N2CCC(c3n[nH]c(=O)n3Cc3ccc(F)cc3)CC2)cc1,i,-6%,0%,?
Cc1ccc(C(=O)N2CCC(C(=O)N3CCCC3c3nc4ccncc4[nH]3)CC2)cc1 (configuration not stated),.,-11%,.,-16%
CCCc1ccc(S(=O)(=O)N2CCC(c3c[nH]c4c(C)cccc34)CC2)cc1,i,50µM*,-2%,?
O=C1c2cc(N3CCOCC3)nc(-c3cccc(F)c3)c2CN1CC1CC1,i,112µM*,-23%[70.6 µM],?
CCCc1noc(-c2ccn3c(CNC(=O)c4ccccc4OC)nnc3c2)n1,i,i,-3%,-9%
Cn1nc(C2CCCN2)c2c(C(=O)NCC(F)(F)F)cc(C3CC3)nc21 (configuration not stated),.,0%,.,i
COc1ccc(Nc2ccnc(N3CCCC(C(=O)NCCCc4ccccc4)C3)n2)cc1 (configuration not stated),.,22µM*,.,?
Cc1onc(C(=O)N2CCC(CCOc3ccc(F)cc3)C2)c1Cn1cc(Cl)cn1 (configuration not stated),i,?,?,45µM*
CC(C)Cn1c(=O)c(C(=O)NC2CC2)nc2cccnc21,.,-3%[172 µM],.,-16%[138 µM]
COCCn1c(=O)c2c(n1Cc1ccccc1)CN(C(=O)c1cc3ccccc3n1C)CC2,i,-11%,-1%,28µM*
CCN1CCC2(Cc3ccccc3CN(S(C)(=O)=O)C2)C1 (configuration not stated),.,-16%[172 µM],.,3%[138 µM]
Cc1ccsc1C(=O)N1CCCN(c2cc(-c3ccc(Cl)cc3)[nH]n2)CC1,i,32µM*,?,?
Cc1cc(C)c(C)c(S(=O)(=O)NC2CCN(c3ccc(=O)n(CC4CC4)n3)CC2)c1C,i,32µM*,?,?
COc1ccc(Cl)cc1-c1ccc2c(c1)C(=O)N1CCN(C(=O)C3CC3)C[C@@H]1C(=O)N2,i,?,0%[70.6 µM],?
CC#CCn1cc2c3c(cccc31)[C@H](CC(C)C)N[C@H](C(=O)N1CCOCC1)C2,i,?,7%[70.6 µM],?
COc1ccccc1-c1nc(-c2c(C)noc2C)cc2[nH]c(C)cc12,i,?,-14%[70.6 µM],25µM*
COc1ccccc1-c1cccc(C(=O)N2CCN(C(=O)c3ccccc3F)CC2)c1,.,89µM*,.,-24%
Cc1noc(-c2cccn3c(CNC(=O)c4ccccc4)nnc23)n1,i,-5%,-17%,-25%
COC(=O)[C@@H]1Cc2c([nH]c3ccccc23)[C@@H]2C[C@@H](NCCNC(C)=O)C[C@@H](c3cccc(Cl)c3)N12,i,32µM*,2%,28µM*
COc1cccc(-c2cc(C3CCN(C(=O)Nc4cccc(C)c4)CC3)[nH]n2)c1,?,?,-23%,?
SMILES,FLuc inh,HEK cytotox,NPR1 antag,3T3 cytotox
CC(C)c1ccc(NC(=O)O[C@@H]2CO[C@H]3[C@@H]2OC[C@@H]3NS(=O)(=O)Cc2ccccc2)cc1,i,?,2%,?
CN(CC(=O)N1CCC(CCOc2ccccc2F)C1)S(=O)(=O)c1ccc2c(c1)oc(=O)n2C (configuration not stated),i,40µM*,-23%,?
COc1ccc(CNC(=O)c2noc(-c3ccc(C)cc3)n2)cc1OC,?,?,13µM*,?
Cc1[nH]cnc1CN1CCCC(C(=O)Nc2ccc(-c3cccc(F)c3)cc2)C1 (configuration not stated),i,25µM*,6%,?
COc1cccc(C(=O)N2CCC(C(=O)N3CCC(N4CCOC4=O)CC3)CC2)c1,.,0%,.,-8%
Cc1cccc(-c2cccc(CN3CCC(N[S+](=O)([O-])c4cccs4)CC3)c2)c1,.,28µM*,.,?
O=C(c1cccc(F)c1)N1CCC(Cc2nc(-c3cnccn3)no2)CC1,i,-23%,-2%,-20%
Cc1ccc(S(=O)(=O)N2CCCC(CCC(=O)N3CCc4ccccc4C3)C2)cc1 (configuration not stated),i,?,?,?
COC1CN(c2cccc(F)c2)C12CCN(C(=O)COc1ccccc1)CC2 (configuration not stated),i,89µM*,-1%,?
CCN(C(=O)CN1C(=O)NC2(CCS(=O)(=O)CC2)C1=O)c1cccc(C)c1,i,13%,2%,-15%
COC(=O)CC(NC(=O)N1CCc2nc(-c3ccccc3)[nH]c2C1)c1ccccc1 (configuration not stated),.,i,.,-22%
COC(=O)[C@@H]1Cc2c([nH]c3ccccc23)[C@H]2C[C@@H](NCCCn3ccnc3)C[C@@H](c3ccc(Cl)c(F)c3)N21,i,28µM*,0%,25µM*
CC1(c2ccccc2)N(Cc2ccccc2)C(=O)OC12CCN(C(=O)c1ccc(F)cc1)CC2 (configuration not stated),i,?,1%,?
COc1ccc(-c2cc(N3CCCC(NC(=O)c4cccn4C)C3)n[nH]2)cc1 (configuration not stated),35µM*,?,-18%,?
Cc1ccc(NC(=O)N2C[C@@H](F)C[C@H]2C(=O)N2CCc3ccccc3C2)cc1Cl,i,28µM*,-13%,?
COc1ccccc1C(=O)NC1CCN(Cc2cccc(-c3cccs3)c2)CC1,.,22µM*!,.,32µM*!
O=C1NCCOCCCN(C(=O)c2ccsc2)[C@H]2CCCC[C@@H]12,i,-19%,-2%,-18%
CNC(=O)C1CCCN(c2nccc(Nc3ccccc3OC)n2)C1 (configuration not stated),.,?,.,-25%[138 µM]
Cc1noc(C)c1CN1C[C@@H]2[C@H](C1)N(CCOc1ccccc1)C(=O)C(C)(C)[S+]2(=O)[O-],i,-23%,-1%,16µM*
COc1ccc(NC(=O)[C@@H]2C[C@H](c3ccc(F)cc3)N(Cc3csc(C)n3)C2)c(C)c1,i,89µM*,11%[70.6 µM],71µM*
Clc1ccc(C2Cn3nnc(-c4noc(Cc5ccccc5Cl)n4)c3CO2)cc1 (configuration not stated),i,?,0%,-27%
O=C(NCc1ccccc1)c1ccccc1OC1CN(Cc2ccc(O)c(F)c2)C1,i,?,-9%,?
O=C1CCN(S(=O)(=O)c2ccccc2)CCCN(S(=O)(=O)c2cccc(F)c2)CCN1,i,-13%,-7%,-22%
O=C(Cn1cccc1-c1nc(-c2ccccc2)no1)NCCCc1ccccc1,i,45µM*,-17%,-3%
COc1cccc(-c2ccc(CN3CCCC(NC(=O)c4ccc(C)cc4)C3)cc2)c1 (configuration not stated),.,22µM*,.,?
CCN(CC1CCN(C2CCN(C)CC2)CC1)C(=O)c1ccc(-c2ccccc2)cc1,i,22µM*,7%,28µM*
COc1ccc(OCC(=O)N2CCC(Cc3nc(-c4cnccn4)no3)CC2)cc1,i,-5%,-2%,?
CNC(=O)c1onc(-c2ccc(OC)cc2)c1[C@H](C)O,i,0%[230 µM],0%[70.6 µM],-13%[174 µM]

# From PubChem
